Measurements as given in article PMC5540273 (PLoS ONE, 2017).

Experiments:
Settings in all cases: concentration: 1 μM, replicates: in singlicate; n = 1
[1] = system: RIOK1
[2] = system: RIOK2
[3] = system: RIOK3
[4] = system: RIPK1
[5] = system: RIPK2
[6] = system: RIPK4
[7] = system: RIPK5
[8] = system: ROCK1
[9] = system: ROCK2
[10] = system: ROS1
[11] = system: RPS6KA4(Kin.Dom.1-N-terminal)
[12] = system: RPS6KA4(Kin.Dom.2-C-terminal)
[13] = system: RPS6KA5(Kin.Dom.1-N-terminal)
[14] = system: RPS6KA5(Kin.Dom.2-C-terminal)
[15] = system: T1, RSK1(Kin.Dom.1-N-terminal)
T1 construct: gene RPS6KA1

[16] = system: T2, RSK1(Kin.Dom.2-C-terminal)
T2 construct: gene RPS6KA1

[17] = system: T3, RSK2(Kin.Dom.1-N-terminal)
T3 construct: gene RPS6KA3

[18] = system: T4, RSK2(Kin.Dom.2-C-terminal)
T4 construct: gene RPS6KA3

[19] = system: T5, RSK3(Kin.Dom.1-N-terminal)
T5 construct: gene RPS6KA2

[20] = system: T6, RSK3(Kin.Dom.2-C-terminal)
T6 construct: gene RPS6KA2
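Note: KINOMEscan kinase panel screen.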

Structure (SMILES)	%Inh [1]	%Inh [2]	%Inh [3]	%Inh [4]	%Inh [5]	%Inh [6]	%Inh [7]	%Inh [8]	%Inh [9]	%Inh [10]	%Inh [11]	%Inh [12]	%Inh [13]	%Inh [14]	%Inh [15]	%Inh [16]	%Inh [17]	%Inh [18]	%Inh [19]	%Inh [20]
Cc1ccc(O)cc1Nc1ccnc2ccc(C(C)(C)C)cc12 [GW856805]	15%	0%	11%	16%	79%	41%	22%	51%	39%	28%	4%	9%	2%	8%	30%	0%	39%	32%	16%	0%
Cn1cc(-c2cnc(N)c3c(-c4ccc5c(c4)CCN5C(=O)Cc4ccccc4)csc23)cn1 [GSK2593074]	33%	0%	6%	100%	96.1%	100%	55%	0%	11%	0%	1%	38%	0%	2%	9%	42%	0%	9%	0%	7%
CS(=O)(=O)c1cccc(CNc2nc(Nc3ccc4c(c3)CCC(=O)N4)ncc2C(F)(F)F)c1	62%	0%	59%	0%	2%	17%	0%	0%	0%	31%	26%	0%	0%	5%	44%	0%	80%	0%	59%	0%
CN(c1ccc(NC(=O)N2CCN(CCCN3CCOCC3)CC2)cc1)c1ccnc(Nc2ccc(CS(C)(=O)=O)cc2)n1.Cl [GW830899]	80%	0%	82%	4%	17%	100%	0%	0%	0%	5%	31%	0%	0%	0%	2%	1%	0%	1%	0%	0%
Cc1nn2c(=O)cc(N3CCO[C@H](C)C3)nc2n1Cc1cccc(Cl)c1Cl [GSK2373693]	39%	39%	5%	2%	61%	19%	0%	73%	5%	0%	18%	39%	19%	24%	0%	4%	10%	5%	26%	4%
COc1cccc(NC(=O)NCCNc2ccnc(Nc3ccc(F)cc3)n2)c1 [GSK1379879]	31%	0%	13%	13%	0%	23%	0%	6%	15%	0%	0%	0%	0%	34%	18%	0%	3%	0%	3%	0%
COc1cc(Nc2nccc(N3CCC(NS(=O)(=O)c4ccc(NC(C)=O)cc4)CC3)n2)cc(OC)c1OC [GSK1379825]	76%	66%	59%	81%	80%	48%	0%	28%	26%	48%	0%	0%	27%	0%	0%	0%	5%	24%	11%	2%
COc1cccc2c(-c3ccncc3)c(-c3ccc(F)cc3)nn12 [GW468513]	32%	13%	26%	0%	56%	8%	0%	0%	28%	0%	4%	0%	23%	0%	0%	48%	0%	20%	3%	0%
COc1ccc(NC(=O)c2ccoc2)cc1-c1ccc(C(=O)NCC2CC2)cc1 [GW810437]	8%	1%	5%	0%	4%	34%	14%	36%	0%	0%	18%	0%	4%	8%	0%	21%	22%	0%	0%	27%
Cl.Cl.NC(CNC(=O)c1cc(Br)c(-c2ccnc3[nH]ccc23)s1)c1ccccc1 (centres unmarked) [GSK1322949]	100%	88%	98%	21%	0%	34%	18%	99.6%	99.9%	51%	37%	62%	37%	33%	10%	26%	37%	22%	14%	14%
